High-throughput results (PubChem BioAssay)
Shown are actives, neighbours in structure and some others; about 3.9% of the full set was active somewhere.
KKLEB cytotox: cytotoxicity in KKLEB CF airway cells, primary screen, cytotoxicity control for CF NF-kB inhibitor project, cell-based, uHTS, fluorescence assay plates; AID 602141, 2011; 360,000 tested, 0.36% active; activity change (cytotoxicity), % at 5 µM; KKLEB CF airway cells viability, ATPlite luminescence, overnight; stronger effect = lower value; cells stimulated with P. aeruginosa culture filtrate;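 active means corrected activity change at or below -50% at 5 µM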
TWEAK Fn14 block: inhibitors of TWEAK-Fn14 signaling, primary screen, luciferase reporter cells, uHTS | inhibition, % at 10 µM | TWEAK-stimulated Fn14 reporter cells, luciferase luminescence, 8 h | 360,000 tested, 2% active; in the data active means inhibition above about 50%
Peg3 prom inh: Peg3 promoter-driven luciferase inhibitors, primary screen, cell-based, HeLa, luciferase luminescence; HeLa PEG-Prom luciferase reporter, overnight; inhibition, % at 20 µM; 360,000 tested, 1.7% active; AID 588405, 2011;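 active means inhibition of at least 50% at 20 µM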
TROY NFkB inh: inhibitors of TROY-driven NF-kB signaling, primary screen, Q293 LMP1-TROYcd cells, NF-kB luciferase, uHTS | inhibition, % at 10 µM | Q293 LMP1-TROYcd NF-kB luciferase reporter, 4 h | 360,000 tested, 0.98% active;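 active means compounds whose plate-normalised and pattern-corrected inhibition of the luciferase reporter signal at the single screening dose is 50% or more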
HIF-2a inh: HIF-2a reporter inhibitors, primary screen, luminescence, 786-0 RCC cells; 786-0 RCC cells HIF-2a reporter, luciferase luminescence, overnight; 360,000 tested, 0.72% active; AID 624352, 2012; inhibition, % at 18.8 µM;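 active means inhibition of the luminescence signal of 40% or more relative to plate controls, in a single-dose primary screen at 18.75 µM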
CF NFkB inh: inhibitors of PAF-induced NF-kB signaling, primary screen, cell-based, GFP fluorescence, uHTS. KKLEB NF-kB-GFP reporter, GFP fluorescence overnight. inhibition, % at 5 µM. 360,000 tested, 0.86% active. AID 588850, 2011;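 active means at least 50% inhibition at 5 µM, scaled per plate between neutral and stimulator controls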;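 further: PAF is a Pseudomonas aeruginosa culture filtrate used as stimulus; plate controls were PAF-stimulated DMSO wells for no effect and unstimulated DMSO wells for full effect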
Mdm2-MdmX confirm: retested Mdm2-MdmX interaction blockers, confirmation, cell-based, luminescence, single concentration, set 2 | 740 tested, 99% active | SaOS-2 split-luciferase Mdm2/MdmX complementation | inhibition, % at 8 µM | shares compounds with HIF-2a inh;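 active means mean inhibition of the luminescence signal across two replicates at or above 26 percent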
HIF-2a inh conf: HIF-2a reporter inhibitor retest, confirmation, luminescence, 786-0 RCC cells | shares compounds with HIF-2a inh | HIF-2a luciferase reporter luminescence, overnight | inhibition, % at 18.8 µM | 1,800 tested, 56% active | AID 651580, 2012;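 active means mean inhibition across four replicates of at least 40 percent at the single tested concentration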
HIF-1a counter: HIF-1a luciferase reporter signal reduction – MiaPaCa-2 cells, single concentration, counter-screen for HIF-2a inhibitor project, confirmation; 1,800 tested, 72% active; AID 651589, 2012; inhibition, % at 18.8 µM; shares compounds with HIF-2a inh; MiaPaCa-2 HIF-1a luciferase reporter, desferoxamine, overnight;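 active means mean inhibition of the reporter signal across four replicates at the single tested dose of 50% or more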
* hit, by the source's call; nt = no result given; ! = not confirmed by another sample.

SMILES	KKLEB cytotox	TWEAK Fn14 block	Peg3 prom inh	TROY NFkB inh	HIF-2a inh	CF NFkB inh	Mdm2-MdmX confirm	HIF-2a inh conf	HIF-1a counter
CCCS(=O)(=O)c1nc(S(=O)(=O)c2ccc(C)cc2)c(N2CCCC(C)C2)s1 (stereo unspecified)	-4	29	4	-8	5	20	nt	nt	nt
O=C(NNc1nc2ccccc2o1)c1ccccc1	-8	7	-20	36	47*	-5	nt	80*	-26
COc1ccc(NC(=O)c2cc([N+](=O)[O-])ccc2O)cc1	6	104*	83*	87*	71*	37	nt	86*	102*
Cc1ccc(NC(=O)c2cc(N3C(=O)C=CC3=O)ccc2N2CCOCC2)cc1Cl	-9	-1	93*	-13	48*	30	nt	68*	31
CC[N+]1(C)CCC(O)(/C=C/c2ccccc2)C(C(=O)/C=C/c2ccccc2)C1 (stereo unspecified)	-15	65*	97*	12	90*	40	nt	46*	103*
CCN1CCN(Cc2ccc(NC(=O)c3cc(NC(=O)c4cncc(-c5ccc(C#N)cc5)c4)cc(OC)c3)cc2C(F)(F)F)CC1	-73*!	-117	106*	4	89*!	57*!	nt	17	98*
COc1ccc2cc(CNCCOCCOCCNCc3ccc4cc(OC)ccc4c3)ccc2c1	-31	-68	109*	58*	88*	31	nt	5	27
Cc1nc2cc(-c3cccc(F)c3)nn2c(C)c1CCC(=O)NC(C)c1ccc2c(c1)OCCO2 (stereo unspecified)	-15	-6	-10	-11	46*	-10	nt	72*	42
CCOc1ccc(OCc2ccc(C(=O)O)o2)cc1	-5	52*	45	-49	42*	8	nt	27	-22
O=C(Nc1ccc(N2CCN(Cc3ccccc3F)CC2)cc1)c1ccc([N+](=O)[O-])o1	-77*	27	100*	15	93*	81*	nt	31	105*
NS(=O)(=O)c1ccc(CCNC(=O)CNC(=O)c2ccc(F)cc2)cc1	6	7	1	12	9	-3	nt	nt	nt
O=C(Nc1nccs1)C1CCN(S(=O)(=O)c2ccc3c(c2)OCCCO3)CC1	12	17	13	16	5	-17	nt	nt	nt
Cc1nc2cc(-c3cccc(F)c3)nn2c(C)c1CCC(=O)N1CCN(c2ccccn2)CC1	7	-12	-37	-16	72*	-12	nt	81*	59*
C#CC(=O)N(c1cccc(OC)c1)C(C(=O)NC1CCCC1)c1cccs1 (stereo unspecified)	-97*	55*	106*	28	93*	94*	103*	99*	104*
COc1ccc(CNc2ncc(-c3ccc(F)cc3)n2C)c2ccccc12	-5	58*	59*	1	41*	4	nt	93*	104*
CCOC(=O)c1cccc(NC(=O)/C=C/c2ccc3c(c2)OCO3)c1	-2	70*	-98	51*	47*	-11	nt	69*	38
COc1ccc(-c2cc(C(F)(F)F)n3nc(C(=O)N4CCN(C(=O)c5ccco5)CC4)cc3n2)cc1	6	36	-29	-2	10	-7	nt	nt	nt
c1csc(C2=Nn3c(nnc3-c3ccncc3)SC2)c1	-16	69*	-12	47	-1	66*	93*	nt	nt
CN1C(=O)/C(=C\c2ccccc2OCc2ccccc2)SC1=S	-18	7	-1	14	22	39	nt	nt	nt
O=C(Nc1ccc(Cl)cc1)Nc1cc([N+](=O)[O-])ccc1F	2	1	-8	-2	6	-9	nt	nt	nt
COc1cccc(CNC(=O)c2cc3oc4ccccc4c3n2C)c1OC	-11	-109	-6	-12	-18	4	100*	nt	nt
C#CC(=O)N(c1ccc(OC)c(OC)c1)C(C(=O)NC1CCCC1)c1cccs1 (stereo unspecified)	-100*	61*	103*	11	87*	101*	102*	100*	105*
O=C(/C=C/c1ccccc1)CC(O)(c1ccccc1)C(F)(F)F (stereo unspecified)	-58*	88*	105*	64*	73*	53*	nt	44*	104*
CC(=O)Nc1ccc(NC(=O)c2c([N+](=O)[O-])cnn2C)cc1	16	-9	-2	9	5	-9	nt	nt	nt
COc1ccc2cc3c(N)nn(C(=O)c4cccc(F)c4)c3nc2c1	-2	14	8	15	4	50	nt	nt	nt
SMILES	KKLEB cytotox	TWEAK Fn14 block	Peg3 prom inh	TROY NFkB inh	HIF-2a inh	CF NFkB inh	Mdm2-MdmX confirm	HIF-2a inh conf	HIF-1a counter
COc1cc2ncc(S(=O)(=O)c3ccccc3)c(N3CCC4(CC3)OCCO4)c2cc1OC	6	-10	24	-3	40*	17	nt	22	98*
CNC(=O)c1ccc(Oc2ccc(C(=O)NC)cc2)cc1	-2	-5	0	9	-10	4	nt	nt	nt
O=C(Nc1ccc(OC(F)(F)F)cc1)Nc1cccnc1	-7	-6	-41	-29	-79	9	nt	nt	nt
CC(=O)Nc1cc(-c2ccc(F)cc2)cn2c(-c3ccc(F)c(Cl)c3)cnc12	-10	0	7	-17	-16	-79	nt	nt	nt
N#CCCN(C(=S)NC(=O)c1ccco1)c1ccccc1F	-11	3	1	17	14	9	nt	nt	nt
Cc1c(CCC(=O)N2CCC[C@H]2C(=O)O)c(=O)oc2cc3oc4c(c3cc12)CCCC4	-5	76*	-64	-1	65*	24	nt	79*	39
